Records with an inconclusive call do not appear. Entries that show only a call come without a potency. Activity calls are given as the source filed them. The call rests on the fitted dose curve; in most records, active means well fitted curve in the direction sought with a large enough effect; inconclusive means small, poorly fitted or top-dose-only effect, or another doubt; inactive means no such curve, though single readings can be large; an effect the other way counts as inactive or inconclusive.
Legend:
[1] = qHTS to identify inhibitors of the type 1 interferon - major histocompatibility complex class I in skeletal muscle: primary screen against the NCATS Pharmaceutical Collection (AID 1347407);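 further: luminescence of HiBiT knocked into endogenous HLA-B as interferon-induced MHC class I level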
Procedure, shortened: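 Compounds […] were added to CRISPR-engineered HLA-B-HiBiT C25cl48 human myoblasts with 4.0 ng/ml IFN-beta. After 24 hrs at 37 C, cells were lysed and HiBiT luminescence measured.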

[2] = target: Protein phosphatase 1D (Homo sapiens) (UniProt O15297); experiment: RapidFire Mass Spectrometry qHTS Assay for Modulators of WT P53-Induced Phosphatase 1 (WIP1) (AID 1347424);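 further: amount of dephosphorylated VEPPL-S-QETFS peptide product formed by WIP1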; further: potency means the concentration at half of the fitted maximal effect
Procedure, shortened: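 Mass-spectrometric measurement of dephosphorylated peptide after a 5 min room-temperature reaction of 10 nM WIP1 with 2 uM phosphopeptide, following 1 h compound preincubation in 30 mM MgCl2 buffer.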

[3] = target: Protein phosphatase 1D (Homo sapiens) (UniProt O15297); experiment: Rhodamine-PBP qHTS Assay for Modulators of WT P53-Induced Phosphatase 1 (WIP1) (AID 1347425)
Procedure, shortened: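 5 nM WIP1 + 10 uM Rh-PBP, 50 mM Tris pH 7.5, 30 mM MgCl2, 1 mM TCEP, 0.1 mM EGTA, BSA; cpds pinned, 1 hr RT; + 10 uM phosphopeptide; fluorescence 1-min reads x 11 min; delta = f1 - f0.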

[4] = Primary qHTS for inhibitors of La Crosse Virus (LACV) - induced cell death in SH-SY5Y cells (AID 1508616);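 further: top concentration of the series differs between compounds; higher means more rescue of cells from virus-induced death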
Procedure, shortened: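 Cytopathicity rescue screen: compounds pinned onto SH-SY5Y cells, which are then infected with LACV (MOI 0.01) and held 6 days at 37C. Percent activity is scaled between infected DMSO control and uninfected DMSO control.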

[5] = target: Calcium and integrin-binding protein 1 (Homo sapiens) (UniProt Q99828); experiment: Primary qHTS for Identification of Calcium Integrin Binding Protein 1 (CIB1) Competitor (AID 1508620); further: potency means the concentration at half of the fitted maximal effect
Procedure, shortened: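 Fluorescence polarization competition: CIB1-GST (1 uM final) preincubated with compound 15 min at room temperature, then FITC-labeled alphaIIb peptide (100 nM final) added for another 15 min. Polarization read at Ex 480/Em 540.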

[6] = qHTS to identify inhibitors of the type 1 interferon - major histocompatibility complex class I in skeletal muscle: primary screen against the NCATS Mechanism Interrogation Plate v5.0 (MIPE) Libary (AID 1347411); further: potency means the concentration at half of the fitted maximal effect; nearly all actives have a fitted effect of over 65% in size
Procedure, shortened: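 HLA-B HiBit myoblasts, dexamethasone-free medium + 4 ng/ml IFN-b, 24 h compound, 11-pt 1:3 from 46 uM final. Readout: Nano-Glo HiBiT lytic luminescence after 10 min lysis, RT.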

[7] = target: Calcium and integrin-binding protein 1 (Homo sapiens) (UniProt Q99828); experiment: Confirmatory qHTS for Identification of Calcium Integrin Binding Protein 1 (CIB1) Competitor (AID 1508617); further: potency means the concentration at half of the fitted maximal effect; nearly all actives have a fitted effect of over 65% in size
Procedure, shortened: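 Confirmatory qHTS measures displacement of a FITC-alphaIIb peptide (100 nM) from CIB1-GST (1 uM) by fluorescence polarization. Calcium-containing HEPES buffer, pH 7.4; two 15 min room-temperature incubations.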

Protein phosphatase 1D (Homo sapiens), sequence (O15297 whole entry, looked up): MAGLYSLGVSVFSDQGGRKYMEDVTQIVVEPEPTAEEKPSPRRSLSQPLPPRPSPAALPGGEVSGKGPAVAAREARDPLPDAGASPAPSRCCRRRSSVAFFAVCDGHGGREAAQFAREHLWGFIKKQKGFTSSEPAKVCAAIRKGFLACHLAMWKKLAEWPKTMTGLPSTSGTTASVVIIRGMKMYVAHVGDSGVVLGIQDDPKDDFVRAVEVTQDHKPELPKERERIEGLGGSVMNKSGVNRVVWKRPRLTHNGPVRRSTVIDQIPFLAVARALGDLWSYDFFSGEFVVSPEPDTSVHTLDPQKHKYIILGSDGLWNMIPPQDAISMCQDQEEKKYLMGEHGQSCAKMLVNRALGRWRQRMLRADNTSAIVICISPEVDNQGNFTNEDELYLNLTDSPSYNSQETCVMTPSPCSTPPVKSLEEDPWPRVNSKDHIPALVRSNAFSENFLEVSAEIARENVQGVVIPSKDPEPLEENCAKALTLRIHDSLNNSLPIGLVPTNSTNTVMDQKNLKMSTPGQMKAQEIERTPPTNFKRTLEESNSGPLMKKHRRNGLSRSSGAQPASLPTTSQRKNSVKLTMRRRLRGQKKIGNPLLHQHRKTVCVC
Calcium and integrin-binding protein 1 (Homo sapiens), sequence (Q99828 whole entry, looked up): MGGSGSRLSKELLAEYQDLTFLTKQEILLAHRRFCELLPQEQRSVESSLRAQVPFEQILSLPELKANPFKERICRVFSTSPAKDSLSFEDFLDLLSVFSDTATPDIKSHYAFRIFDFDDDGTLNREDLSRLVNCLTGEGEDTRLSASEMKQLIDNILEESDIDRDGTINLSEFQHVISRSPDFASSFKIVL

CCOC(=O)c1ccc(N)cc1
Potency [1]: inactive | Potency [2]: inactive | outcome [3]: inactive | outcome [4]: inactive | Potency [5]: inactive

Cc1cc(-c2ccccc2)nnc1NCCN1CCOCC1
Potency [1]: inactive | Potency [2]: inactive | outcome [3]: inactive | outcome [4]: inactive | Potency [5]: inactive

C[N+]12CCC(CC1)C(OC(=O)C(O)(c1ccccc1)c1ccccc1)C2 (configuration not stated)
Potency [1]: inactive | Potency [2]: inactive | outcome [3]: inactive | outcome [4]: inactive | Potency [5]: inactive

CC(C)(C)CC(C)(C)c1ccc(O)c(-n2nc3ccccc3n2)c1
Potency [1]: inactive | Potency [2]: inactive | outcome [3]: inactive | outcome [4]: inactive | Potency [5]: inactive

OC[C@H]1O[C@@H](Oc2ccc(O)cc2)[C@H](O)[C@@H](O)[C@@H]1O
Potency [1]: inactive | Potency [2]: inactive | outcome [3]: inactive | outcome [4]: inactive | Potency [5]: inactive

CC(O)Cn1cnc2c1c(=O)n(C)c(=O)n2C (configuration not stated)
Potency [1]: inactive | Potency [2]: inactive | outcome [3]: inactive | outcome [4]: inactive | Potency [5]: inactive

N[C@H](C(=O)O)[C@@H](O)c1ccc(O)c(O)c1
Potency [1]: inactive | Potency [2]: inactive | outcome [3]: inactive | outcome [4]: inactive | Potency [5]: inactive

N/C(=N\N=C\c1ccc(Cl)cc1)N/N=C/c1ccc(Cl)cc1
Potency [1]: inactive | Potency [2]: inactive | outcome [3]: inactive | outcome [4]: inactive | Potency [5]: inactive

CC(C)[N+](C)(C)CC(O)COc1cccc2ccccc12 (configuration not stated)
Potency [1]: inactive | Potency [2]: inactive | outcome [3]: inactive | outcome [4]: inactive | Potency [5]: inactive

CN(C)C(=O)Nc1ccc(Cl)c(Cl)c1
Potency [1]: inactive | Potency [2]: inactive | outcome [3]: inactive | outcome [4]: inactive | Potency [5]: inactive

Oc1ccccc1C=NCc1ccccc1
Potency [1]: inactive | Potency [2]: inactive | outcome [3]: inactive | outcome [4]: inactive | Potency [5]: inactive

O=C(Nc1ccc([N+](=O)[O-])cc1)Nc1ccc([N+](=O)[O-])cc1
Potency [1]: inactive | Potency [2]: inactive | outcome [3]: inactive | outcome [4]: inactive | Potency [5]: inactive

c1ccc(-c2nc[nH]c2-c2ccccc2)cc1
Potency [1]: inactive | Potency [2]: inactive | outcome [3]: inactive | outcome [4]: inactive | Potency [5]: inactive

CC(=O)OC[C@H]1O[C@@H](n2ncc(=O)[nH]c2=O)[C@H](OC(C)=O)[C@@H]1OC(C)=O
Potency [1]: inactive | Potency [2]: inactive | outcome [3]: inactive | outcome [4]: inactive | Potency [5]: inactive

Cl/C(=C\n1cncn1)c1ccc(Cl)cc1Cl
Potency [1]: inactive | Potency [2]: inactive | outcome [3]: inactive | outcome [4]: inactive | Potency [5]: inactive

COc1ccc(/C=N/NC(=O)c2ccncc2)cc1OC
Potency [1]: inactive | Potency [2]: inactive | outcome [3]: inactive | outcome [4]: inactive | Potency [5]: inactive

C=CCN1CCc2nc(N)sc2CC1
Potency [1]: inactive | Potency [2]: inactive | outcome [3]: inactive | outcome [4]: inactive | Potency [5]: inactive

CCCCCCCCNC(C)C(O)c1ccc(SC(C)C)cc1 (configuration not stated)
Potency [1]: inactive | Potency [2]: inactive | outcome [3]: inactive | outcome [4]: inactive | Potency [5]: inactive

CCCCCCCCCCCCSCCOCCO
Potency [1]: inactive | Potency [2]: inactive | outcome [3]: inactive | outcome [4]: inactive | Potency [5]: inactive

CCCCCCCCOc1ccc(C(=O)c2ccccc2)c(O)c1
Potency [1]: inactive | Potency [2]: inactive | outcome [3]: inactive | outcome [4]: inactive | Potency [5]: inactive

O=C(NCCc1c[nH]c2ccccc12)c1cccnc1
Potency [1]: inactive | Potency [2]: inactive | outcome [3]: inactive | outcome [4]: inactive | Potency [5]: inactive

CC(=O)NCCCCCC(=O)O
Potency [1]: inactive | Potency [2]: inactive | outcome [3]: inactive | outcome [4]: inactive | Potency [5]: inactive

Cc1cccc(C)c1NC(=O)c1ccccc1C(=O)O
Potency [1]: inactive | Potency [2]: inactive | outcome [3]: inactive | outcome [4]: inactive | Potency [5]: inactive

CCc1nn(CCCN2CCN(c3cccc(Cl)c3)CC2)c(=O)n1CCOc1ccccc1
Potency [1]: inactive | Potency [2]: inactive | outcome [3]: inactive | outcome [4]: inactive | Potency [5]: inactive

COc1ccccc1N1CCN(CCCCNC(=O)c2ccc(-c3ccc(C(C)=O)cc3)cc2)CC1
Potency [1]: inactive | Potency [2]: inactive | outcome [3]: inactive | outcome [4]: inactive | Potency [5]: inactive

COc1cc(O)c(C(=O)c2ccccc2)cc1S(=O)(=O)O
Potency [1]: inactive | Potency [2]: inactive | outcome [3]: inactive | outcome [4]: inactive | Potency [5]: inactive

O=C(O)CCNC(=O)c1ccccc1
Potency [2]: inactive | outcome [4]: inactive | Potency [5]: inactive

CCCCCN=C(N)N/N=C/c1c[nH]c2ccc(OC)cc12
Potency [6]: 6.58 µM (active) | Potency [2]: inactive | outcome [3]: inactive | outcome [4]: inactive | Potency [5]: inactive

CC(=O)OCC(=O)[C@H]1CC[C@H]2[C@@H]3CCC4=CC(=O)CC[C@]4(C)[C@H]3CC[C@]12C
Potency [2]: inactive | outcome [3]: inactive | outcome [4]: inactive | Potency [5]: inactive

CC(=O)OCC1=C(C(=O)O)N2C(=O)[C@@H](NC(=O)CSc3ccncc3)[C@H]2SC1
Potency [1]: inactive | outcome [3]: inactive | outcome [4]: inactive | Potency [5]: inactive

CCCCNC(=O)NS(=O)(=O)c1ccc(N)cc1
Potency [1]: inactive | Potency [2]: inactive | outcome [4]: inactive | Potency [5]: inactive

CCN(CC)CCNc1ccc(CO)c2sc3ccccc3c(=O)c12
Potency [2]: inactive | outcome [3]: inactive | outcome [4]: inactive | Potency [5]: inactive

CC(=O)Nc1ncc([N+](=O)[O-])s1
Potency [1]: inactive | outcome [3]: inactive | outcome [4]: inactive | Potency [5]: inactive

NCCNc1cccc2ccccc12
Potency [2]: inactive | outcome [3]: inactive | outcome [4]: inactive | Potency [5]: inactive

CCC(Cc1c(I)cc(I)c(N)c1I)C(=O)O (configuration not stated)
Potency [1]: inactive | outcome [4]: inactive | Potency [5]: inactive

O=C1c2cccc3c2[C@H](CCC3)CN1[C@@H]1CN2CCC1CC2
Potency [2]: inactive | outcome [3]: inactive | outcome [4]: inactive | Potency [5]: inactive

CC1=C(C(=O)O)N2C(=O)[C@@H](NC(=O)[C@H](N)c3ccccc3)[C@H]2SC1
Potency [2]: inactive | outcome [3]: inactive | outcome [4]: inactive | Potency [5]: inactive

Cc1ccc(O)c([C@H](CCN(C(C)C)C(C)C)c2ccccc2)c1
Potency [1]: inactive | Potency [2]: inactive | Potency [5]: inactive

CCN(CC)CCOc1ccccc1C(=O)CCc1ccccc1
Potency [2]: inactive | outcome [4]: inactive | Potency [5]: inactive

CCN1/C(=C/C=C/c2sc3ccccc3[n+]2CC)Sc2ccccc21
Potency [1]: inactive | outcome [3]: inactive | outcome [4]: inactive | Potency [5]: inactive

NC(N)=NN=C(/C=C/c1ccc([N+](=O)[O-])o1)/C=C/c1ccc([N+](=O)[O-])o1
outcome [4]: inactive | Potency [5]: inactive

Cc1c(-c2ccccc2)oc2c(C(=O)OCCN3CCCCC3)cccc2c1=O
Potency [2]: inactive | outcome [3]: inactive | outcome [4]: inactive | Potency [5]: inactive

O=C(Nc1ncc([N+](=O)[O-])s1)c1cccs1
outcome [4]: inactive | Potency [5]: inactive

CCN(CC)CCOc1ccc2c(c1)C(=O)c1cc(OCCN(CC)CC)ccc1-2
Potency [2]: inactive | outcome [3]: inactive | Potency [5]: inactive

CN1CCN(C2=Nc3cc(F)ccc3Cc3ccccc32)CC1
Potency [2]: inactive | outcome [4]: inactive | Potency [5]: inactive

CCN1CCN(C(=O)N[C@@H](C(=O)N[C@@H]2C(=O)N3C(C(=O)O)=C(CSc4nnnn4C)CS[C@H]23)c2ccc(O)cc2)C(=O)C1=O
Potency [2]: inactive | outcome [3]: inactive | outcome [4]: inactive | Potency [5]: inactive

CCCCC(CC)COC(=O)/C=C/c1ccc(OC)cc1 (configuration not stated)
Potency [2]: inactive | outcome [4]: inactive | Potency [5]: inactive

O=C1OC2(c3ccccc31)c1cc(Br)c(O)c(Br)c1Oc1c2cc(Br)c(O)c1Br
Potency [1]: inactive | outcome [4]: inactive | Potency [5]: inactive

C/C=C/C=N/NC(=O)c1ccncc1
Potency [1]: inactive | Potency [2]: inactive | outcome [4]: inactive | Potency [5]: inactive

CCCCCCCCCCCCCC[N+](C)(C)Cc1ccccc1
Potency [2]: inactive | outcome [4]: inactive | Potency [5]: inactive

C=C[C@H]1CN2CC[C@H]1C[C@@H]2[C@@H](O)c1ccnc2ccc(OC)cc12
Potency [2]: inactive | outcome [3]: inactive | outcome [4]: inactive

C#C[C@]1(OC(C)=O)CC[C@H]2[C@@H]3CCC4=C/C(=N/O)CC[C@@H]4[C@H]3CC[C@@]21CC
outcome [3]: inactive | outcome [4]: inactive | Potency [5]: inactive

CC[C@H](c1ccc(O)cc1)[C@@H](CC)c1ccc(O)cc1
outcome [4]: inactive | Potency [5]: inactive

CCCN(CCc1cccs1)[C@H]1CCc2c(O)cccc2C1
Potency [2]: inactive | outcome [3]: inactive | outcome [4]: inactive | Potency [5]: inactive

CC(=O)Nc1ccc(OC(=O)c2ccccc2OC(C)=O)cc1
Potency [1]: inactive | Potency [2]: inactive | outcome [4]: inactive | Potency [5]: inactive

CCc1oc2ccccc2c1C(=O)c1cc(I)c(O)c(I)c1
Potency [2]: 3.55 µM (active) | outcome [4]: inactive | Potency [7]: 35.5 µM (active)

CC(=O)O[C@]1(C(C)=O)CC[C@H]2[C@@H]3C=C(Cl)C4=CC(=O)CC[C@]4(C)[C@H]3CC[C@@]21C
Potency [2]: inactive | outcome [3]: inactive | outcome [4]: inactive | Potency [5]: inactive

CNCCCCOc1ccccc1Cc1ccccc1
Potency [2]: inactive | outcome [3]: inactive | outcome [4]: inactive | Potency [5]: inactive

NS(=O)(=O)c1cc2c(cc1Cl)NC(CC1CCCC1)NS2(=O)=O (configuration not stated)
Potency [1]: inactive | outcome [4]: inactive | Potency [5]: inactive

C#C[C@]1(O)CC[C@H]2[C@@H]3CCC4=Cc5oncc5C[C@]4(C)[C@H]3CC[C@@]21C
Potency [2]: inactive | outcome [3]: inactive | outcome [4]: inactive

O=C1C(CCS(=O)c2ccccc2)C(=O)N(c2ccccc2)N1c1ccccc1 (configuration not stated)
Potency [2]: inactive | outcome [4]: inactive | Potency [5]: inactive

CN1CCC[C@@H]1CCO[C@](C)(c1ccccc1)c1ccc(Cl)cc1
Potency [1]: inactive | Potency [2]: inactive | Potency [5]: inactive

Oc1ccc(Cl)cc1Cc1cc(Cl)ccc1O
Potency [2]: 22.4 µM (active) | outcome [4]: inactive | Potency [7]: 44.7 µM (active) | Potency [5]: 79.4 µM (active)

Reference: PubChem BioAssay (NCATS)
